Results reported in the supplement of paper PMC10338343.
± gives the standard deviation.

Columns and labels:
[1] = test system: MILI (PIWIL2) piRISC loaded with piRNA #1 (26 nt); test: pre-steady-state target cleavage rate (min^-1); guide: piRNA #1 5'p-UGAGGUAGUAGGUUGUAUAGUAUCCA; higher = faster piRNA-guided slicing of the target; conditions: auxiliary factor: 500 nM mouse GTSF1;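 also: 1 nM active piRISC with 0.1 nM target library at 33 °C single turnover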
In short: (§1)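 For Cleave-'n-Seq, a transcribed, DNA-blocked target RNA library […] met 1 nM active affinity-purified piRISC with one synthetic guide at 33 °C for 0–8 or 0–960 min in HEPES–potassium acetate buffer, with or without 500 nM GTSF1 partner protein. Uncleaved targets were sequenced and normalised to depth and weakly complementary targets, with three trials pooled and k3 capped at 0.0001 min^-1. A burst-and-steady-state fit supplied the pre-steady-state cleavage rate.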

[2] = test system: EfPiwi piRISC loaded with piRNA #1 (26 nt); test: pre-steady-state target cleavage rate (min^-1); auxiliary factor: 500 nM Ephydatia muelleri Gtsf1; guide: piRNA #1 5'p-UGAGGUAGUAGGUUGUAUAGUAUCCA; MIWI and MILI are mouse PIWI proteins and EfPiwi is from a freshwater sponge; tags in brackets are library labels; higher = faster piRNA-guided slicing of the target
In short: as §1

Sequence | pre-steady-state target cleavage rate [1] | pre-steady-state target cleavage rate [2]
GGAGACCUUACUAUACAACCUACUACCUCC [g2:g22:cont:t1C] | 0.172 ± 0.017 | 0.0065 ± 0.0027
GGAGACGAAUACUAUACAACCUACUACCUCA | 0.178 ± 0.015 | 0.0529 ± 0.018
GGAGACGUAUACUAUACAACCUACUACCUCA | 0.193 ± 0.013 | 0.0356 ± 0.013
GGAGACCAUACUAUACUACCUACUUCCUCA | 0.0579 ± 0.011 | 0.00301 ± 0.0023
GGAGACCUAUCUAUACAACCUACUACCAGA | 0.104 ± 0.016 | 0.00327 ± 0.0026
GGAGUCGAUACUAUACAACGUACUACCUCA | 0.0256 ± 0.0024 | 0.00501 ± 0.0019
GGAGACCAUACAUUACAACCUACUACCUCA | 0.0869 ± 0.014 | 0.0108 ± 0.0045
GGAGACCUAACUAUACAACCUACUACCCA | 0.0749 ± 0.027 | 0.00326 ± 0.0026
GGAGACGAAACUUUACAACCUACUACCUCA | 0.213 ± 0.03 | 0.0147 ± 0.0064
GGAGACCAUAGUUUACAACCUACUACCUCA | 0.0547 ± 0.0081 | 0.0227 ± 0.0096
GGAGACCUAACUAUACAACCUAGUACCUCA | 0.016 ± 0.0088 | 0.00385 ± 0.0021
GGAGUGGAUACUAUAUCAACCUACUACCUCA | 0.143 ± 0.013 | 0.0851 ± 0.03
GGAGUGGAUACUAUACAACCUACUACCUCU [g2:g26:cont:t1U] | 0.231 ± 0.019 | 1.05 ± 0.27
GGAGAGGUACUAUACAACCUACUACCUCA | 0.089 ± 0.0084 | 0.00824 ± 0.0048
GGAGUGGAUAUUAUACAACCUACUACCUCA | 0.178 ± 0.0094 | 0.00879 ± 0.0043
GGAGUGGAUACUAUACAAGCUACUACCUCA | 0.233 ± 0.013 | 0.008 ± 0.0032
GGAGACCUUACCAUACAACCUACUACCUCA | 0.134 ± 0.02 | 0.0112 ± 0.0056
GGAGUGGAUACUAUACAACGUACUACCUCA | 0.0277 ± 0.0034 | 0.00682 ± 0.0022
GGAGACCAUACUAUCAACCUACUACCUCA | 0.199 ± 0.022 | 0.0101 ± 0.005
GGAGACGAUACUAUACAACCUACUACGACA | 0.131 ± 0.022 | 0.0045 ± 0.0019
GGAGACCUUACUAUACAACCUACUACCUGA | 0.117 ± 0.016 | 0.00415 ± 0.0019
GGAGAGGAUACUAUACAACCUAUUACCUCA | 0.174 ± 0.018 | 0.153 ± 0.056
GGAGUGGAUUCUAUACAACCUACUACCUCA | 0.175 ± 0.0091 | 0.00893 ± 0.0047
GGAGAGGAUACUAUACAACCUACUACCUCG [g2:g25:cont:t1G] | 0.175 ± 0.015 | 0.143 ± 0.048
GGAGACCUAACUAUACAACCUACUACCUCU [g2:g21:cont:t1U] | 0.152 ± 0.025 | 0.915 ± 0.29
GGAGAGGAUACUAUACAAGCUUCUACCUCA | 0.0253 ± 0.0037 | 0.0045 ± 0.0024
GGAGAGGUUACUAUACAACCAACUACCUCA | 0.00725 ± 0.0016 | 0.00401 ± 0.002

Sequence | pre-steady-state target cleavage rate [1] | pre-steady-state target cleavage rate [2]
GGAGAGGAUACAAUACAACCUAGUACCUCA | 0.0411 ± 0.0087 | 0.00263 ± 0.0018
GGAGUGGAUACUAAACAACCUUCUACCUCA | 0.00905 ± 0.0025 | 0.00385 ± 0.0026
GGAGACCUUACUACACAACCUACUACCUCA | 0.126 ± 0.017 | 0.00432 ± 0.0039
GGAGAGGAUACUAUACAACCUAAUACCUCA | 0.0575 ± 0.01 | 0.00595 ± 0.0025
GGAGUGUGAUACUAUACAACCUACUACCUCA | 0.179 ± 0.0087 | 0.0158 ± 0.0069
GGAGACCUAACGUAUACAACCUACUACCUCA | 0.0292 ± 0.012 | 0.0505 ± 0.021
GGAGUGGAUACUAUACAAGCAACUACCUCA | 0.00874 ± 0.0017 | 0.00256 ± 0.0013
GGAGACCUUACCUAUACAACCUACUACCUCA | 0.0629 ± 0.016 | 0.0117 ± 0.0057
GGAGUGGAUUACUAUACAACCUACUACCUCA | 0.154 ± 0.0078 | 0.00938 ± 0.0037
GGAGUGGAUACUAUACAGCCUACUACCUCA | 0.147 ± 0.0093 | 0.216 ± 0.073
GGAGACCAUACUAUACAACCUACUUCCUCA | 0.114 ± 0.018 | 0.00455 ± 0.002
GGAGAGGAUACUAUACAACCGACUACCUCA | 0.00439 ± 0.0027 | 0.00504 ± 0.002
GGAGUGGUUACUAUACAACGUACUACCUCA | 0.0218 ± 0.003 | 0.00485 ± 0.0014
GGAGAGGAUAGCUAUACAACCUACUACCUCA | 0.035 ± 0.0046 | 0.0146 ± 0.0073
GGAGAGGAUACUAAACAACCAACUACCUCA | 0.00772 ± 0.0023 | 0.00246 ± 0.0017
GGAGACGAUACUAAUCAACCUACUACCUCA | 0.182 ± 0.015 | 0.0059 ± 0.0033
GGAGAGGAUACUAUACAAGGUACUACCUCA | 0.0284 ± 0.0051 | 0.00404 ± 0.0023
GGAGAGGAUACCAUACAACCUACUACCUCA | 0.167 ± 0.021 | 0.0957 ± 0.032
GGAGUGGAUAGUAUACAACGUACUACCUCA | 0.0168 ± 0.0038 | 0.00231 ± 0.0021
GGAGACCUAACUAUACAACCUACUACCUUA | 0.12 ± 0.028 | 0.0211 ± 0.0092
GGAGACCAUACUAUACAACCAACUACGUCA | 0.00313 ± 0.003 | 0.00504 ± 0.004
GGAGUGCAUACUAUACAACCAACUACCUCA | 0.00672 ± 0.0023 | 0.00484 ± 0.0026
GGAGUGGAUACAUAACAACCUACUACCUCA | 0.113 ± 0.0099 | 0.00683 ± 0.0044
GGAGAGGAUACUAUACAACGUACUACCUGA | 0.0116 ± 0.0027 | 0.00359 ± 0.0014
GGAGAGGAAACUAUACAACCUACAACCUCA | 0.122 ± 0.03 | 0.00279 ± 0.0019
GGAGACCAUAAUAUACAACCUACUACCUCA | 0.0982 ± 0.013 | 0.0856 ± 0.03
